This passage reports inhibition results from PubChem BioAssay.

Values without a mark were called inactive. Calls of active or inactive are those of the source.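 Rule for the calls: active = inhibition above the hit cutoff set in the earlier primary screen (cut at about 27% in these data); inactive = the rest.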

Protein phosphatase methylesterase 1 (Homo sapiens), sequence (Q9Y570 whole entry, looked up): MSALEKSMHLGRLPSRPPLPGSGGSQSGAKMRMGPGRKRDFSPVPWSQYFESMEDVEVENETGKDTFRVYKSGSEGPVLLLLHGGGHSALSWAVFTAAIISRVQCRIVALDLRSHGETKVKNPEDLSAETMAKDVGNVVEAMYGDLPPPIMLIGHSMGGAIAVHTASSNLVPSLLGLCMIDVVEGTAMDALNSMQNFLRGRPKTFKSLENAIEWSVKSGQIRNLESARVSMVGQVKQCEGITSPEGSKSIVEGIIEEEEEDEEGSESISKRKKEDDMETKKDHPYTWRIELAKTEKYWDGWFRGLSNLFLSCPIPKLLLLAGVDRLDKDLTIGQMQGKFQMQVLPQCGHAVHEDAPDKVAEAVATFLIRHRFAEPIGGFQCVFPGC

This assay addresses Protein phosphatase methylesterase 1 (Homo sapiens) (UniProt Q9Y570). Nature of the assay: human PME-1 methylesterase inhibition confirmation – biochemical, fluorescence polarization, FP-Rh probe, triplicate (AID 2171).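 Note: 0% = enzyme with DMSO and 100% = wells lacking PME-1.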 Conditions: recombinant PME-1, FP-Rh probe fluorescence polarization; at 5.9 µM; active compounds read high. A general note: Polarisation of emitted light reports the rotation of a fluorescent probe.
For `O=C(O)c1cccc(-n2c(/C=C/c3ccc([N+](=O)[O-])cc3)nc3ccccc3c2=O)c1`, the inhibition is 24.3%.

For the molecule `N#CC(C#N)=NNc1ccc(S(=O)(=O)N2CCCCC2)cc1`, the inhibition is 14.8%.

As for `CN(C)S(=O)(=O)c1cccc(NC(=O)c2cc([N+](=O)[O-])ccc2N2CCCCC2)c1`, the inhibition was 43.2% (active).

As to `O=C1[C@@H]2Cc3c([nH]c4ccccc34)C(c3ccccc3)N2C(=O)CN1C1CC1` (stereo not given in full), the inhibition is 5.42%.

As for `CSc1ccc(C2Nc3cccc4cccc(c34)N2)cc1`, the inhibition is 36.5% (active).

Take `CC(C)=NNc1nc2sc3c(c2c(=O)[nH]1)CC(C)(C)OC3`: the inhibition was 14.6%.

For the molecule `COc1ccc2ccc3c(c2c1)N=C[C@]1(O3)N(C)c2ccccc2C1(C)C`, the inhibition was 5.96%.

As for `CCOc1cccc(/C=C/c2ccc3cccc(O)c3n2)c1O`, the inhibition was 26.6% (active).

As to `Nc1c(N=Nc2ccccc2F)c(=O)[nH]n1-c1ccccc1`, the inhibition is 30.1% (active).

Regarding `CCc1ccc(S(=O)(=O)/N=C2/C=C(Sc3ncn[nH]3)C(=O)c3ccccc32)cc1`, the inhibition is 52.9% (active).

With `N#C/C(=C\c1ccc(O)c(O)c1)C(=O)Nc1cccc2ncccc12`, the inhibition was -29.9%.

With `CC(=O)Cc1cc(O)c2ccccc2c1OC(=O)c1ccc(Br)cc1`, the inhibition was 24.8%.

On to `COc1ccc(/C=N/NC(=O)c2cc3cc(OC)c(OC)cc3[nH]2)cc1`, for which the inhibition was 8.04%.

Consider `COc1ccc(N/N=C(\C=N\O)C(=O)c2ccc(OC)cc2)cc1`, for which the inhibition is 58.9% (active).

On to `O=C(c1ccc2c(c1)OCO2)N1CCCC(c2ccccc2)C1` (stereo not given), for which the inhibition is 22%.

`O=C(c1sc2ccccc2c1Cl)N1CCN(c2ncccn2)CC1`: the inhibition was 24.4%.

Turning to `C=CCOc1c(OC)cc(/C=N/Nc2cccc(C(=O)O)c2)c(Br)c1Br`, the inhibition was 44.5% (active).

As to `Cc1ccc(S(=O)(=O)CCSc2cccc(C(=O)Nc3ccccc3C(=O)O)c2)cc1`, the inhibition was 35.8% (active).

Consider `COc1ccc(NC(=O)Nc2nnc(N3CCCCC3C)s2)cc1OC` (stereo not given), for which the inhibition was 43.7% (active).

As for `Nc1cc2nsnc2cc1Br`, the inhibition is 34.7% (active).

For the molecule `O=C1c2ccccc2-c2onc3ccc(NCCCn4ccnc4)c1c23`, the inhibition is 163% (active).

Consider `CCCCCCC(=O)N1CCC(c2nc3c(nnn3Cc3ccccc3Cl)c(=O)[nH]2)CC1`, for which the inhibition was 21.9%.

Regarding `COc1cccc(CNC(=O)CCCc2cn(C)c3ccccc23)c1`, the inhibition is 6.78%.

In the case of `COc1ccccc1NC(=O)c1cc2ccc(O)cc2o/c1=N\O`, the inhibition is 19.6%.

As to `COc1ccc2[nH]c(O)c(N=NC(=O)c3ccc(NS(=O)(=O)c4cccs4)cc3)c2c1`, the inhibition is 19.4%.

Regarding `CCOC(=O)Cc1csc(NC(=O)c2sc3nc4c(C)cc(C)cc4cc3c2N)n1`, the inhibition is 23.4%.

Consider `Nc1c(C(=O)Nc2ccccc2F)sc2nc(-c3ccco3)ccc12`, for which the inhibition was 19.9%.

As to `COc1ccc2nc(-n3c(O)c(C4=c5ccccc5=NC4=O)[nH]c3=S)sc2c1`, the inhibition is 45.8% (active).

As for `COc1ccc(Nc2ncnc3sc(-c4ccccc4)cc23)cc1OC`, the inhibition was 6.82%.

In the case of `CCC(CNc1cc(OC)cc2cccnc12)NC1CCCCC1` (stereo not given), the inhibition was 9.75%.

`COc1cc(OC)cc(C(=O)Oc2ccc(/C=N/Nc3nc4ccccc4s3)cc2OC)c1`: the inhibition is 24.3%.

`Cc1cc(C)c(C#N)c(SCc2nc3ccccc3[nH]2)n1`: the inhibition was 11.9%.

With `Fc1cccc2sc(Nc3nnc(-c4ccccc4)o3)nc12`, the inhibition was 33% (active).

As for `C=CCN=c1scc(-c2ccco2)n1/N=C/c1ccc(O)c(O)c1O`, the inhibition is -17.6%.

On to `O=C(O)c1ccc(N/N=C/c2ccc(-c3ccc(Cl)cc3Cl)o2)cc1`, for which the inhibition was 85.9% (active).

As for `COc1ccc(/C=C/c2c(-c3ccc(OC)cc3)oc3cccnc23)cc1`, the inhibition was 24.5%.

As for `O=C(Nc1ccc(Nc2ccccc2)cc1)Nc1ccccc1Cl`, the inhibition was -2.21%.

As to `Cc1ccc(O)c(N=CC2=C(O)c3ccccc3C2=O)c1`, the inhibition was 27.3% (active).

`CCc1nnc(NC(=O)c2sc3nc4c(cc3c2N)CCCCCC4)s1`: the inhibition was 16.3%.

Consider `CCCCN(CCCC)CCNC(=O)c1cn(C)c2ccc(S(=O)(=O)N(C)C3CCCCC3)cc2c1=O`, for which the inhibition is 58.5% (active).

For orientation: inhibition means the drop in the measured response relative to a control, in per cent.
